Data as given in PubChem BioAssay AID1159580 (chemical genetic matrix, 2015).
About 2,000 (36%) of roughly 5,500 compounds were called active. Not shown: some 18% with an inconclusive outcome. Cut-off read from the data, not from the text of the source: active = normalized growth mostly below about 0.91 (no sharp cut-off); inconclusive = no clear call, values can overlap the other calls; inactive = mostly above about 0.92. The list shows a part of the results.

Test: chemical genetic growth profiling, strain panel (AID 1159580);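 note: tested at 20 µM; growth read once vehicle control cultures reached saturation at 30 °C; 1 = growth at the plate median or of vehicle wells; lower values mean less growth of the strain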
Conditions: growth OD
[1] = S. cerevisiae deletion strains, locus YJR075W, strain HOC1, active compounds read low
[2] = S. cerevisiae deletion strains, locus YMR307W, strain GAS1, active compounds read low

Measured: normalized growth

O=[N+]([O-])c1ccc(CSc2ncnc3c2ncn3[C@@H]2O[C@H](CO)[C@H](O)C2O)cc1 (some centres not stated)
inactive: S. cerevisiae deletion strains, locus YAL013W, strain DEP1, active compounds read low 1.01 | S. cerevisiae deletion strains, locus YAL040C, strain CLN3, active compounds read low 1.01 | S. cerevisiae deletion strains, locus YCL061C, strain MRC1 (second series), active compounds read low 1.01 | S. cerevisiae deletion strains, locus YDR363W, strain ESC2, active compounds read low 1.01 | S. cerevisiae deletion strains, locus YER002W, strain NOP16, active compounds read low 0.997 | [1] 1.01 | [2] 0.996 | S. cerevisiae deletion strains, locus YNL175C, strain NOP13, active compounds read low 1.01 | S. cerevisiae deletion strains, locus YNL197C, strain WHI3, active compounds read low 1.01 | S. cerevisiae deletion strains, locus YNL224C, strain SQS1, active compounds read low 1 | S. cerevisiae deletion strains, locus YNL322C, strain KRE1, active compounds read low 1.01 | S. cerevisiae deletion strains, locus YOR083W, strain WHI5 (second series), active compounds read low 0.992 | S. cerevisiae deletion strains, locus YPL055C, strain LGE1, active compounds read low 1.01 | S. cerevisiae deletion strains, locus YPL241C, strain CIN2, active compounds read low 1.01

CC1(C)C(O)CC(O)C2(C)C1CC(=O)C1(C)C2CCC2(C)C(C(=O)O)OC(=O)C3OC321 (configuration not stated)
inactive: S. cerevisiae deletion strains, locus YBR021W, strain FUR4, active compounds read low 1.01 | S. cerevisiae deletion strains, locus YBR229C, strain ROT2, active compounds read low 1.01 | S. cerevisiae deletion strains, locus YCL029C, strain bik1, active compounds read low 0.996 | S. cerevisiae deletion strains, locus YDL035C, strain GPR1, active compounds read low 1.01 | S. cerevisiae deletion strains, locus YDL074C, strain BRE1, active compounds read low 1 | S. cerevisiae deletion strains, locus YDL101C, strain DUN1, active compounds read low 1.01 | S. cerevisiae deletion strains, locus YDL185W, strain tfp1, active compounds read low 0.984 | S. cerevisiae deletion strains, locus YDL192W, strain arf1, active compounds read low 1 | S. cerevisiae deletion strains, locus YDR101C, strain arx1, active compounds read low 1 | S. cerevisiae deletion strains, locus YDR150W, strain NUM1, active compounds read low 1.02 | S. cerevisiae deletion strains, locus YDR162C, strain NBP2, active compounds read low 1.03 | S. cerevisiae deletion strains, locus YDR318W, strain mcm21, active compounds read low 1 | S. cerevisiae deletion strains, locus YDR388W, active compounds read low 1 | S. cerevisiae deletion strains, locus YDR502C, strain sam2, active compounds read low 1.02 | S. cerevisiae deletion strains, locus YEL061C, strain CIN8, active compounds read low 1 | S. cerevisiae deletion strains, locus YER110C, active compounds read low 0.995 | S. cerevisiae deletion strains, locus YER155C, strain BEM2, active compounds read low 1.01 | S. cerevisiae deletion strains, locus YER167W, strain BCK2, active compounds read low 1.01 | S. cerevisiae deletion strains, locus YGL078C, strain dbp3, active compounds read low 0.996 | S. cerevisiae deletion strains, locus YGL086W, strain mad1, active compounds read low 1.01 | S. cerevisiae deletion strains, locus YGL248W, strain PDE1, active compounds read low 1.01 | S. cerevisiae deletion strains, locus YGR135W, strain pre9, active compounds read low 1.01 | S. cerevisiae deletion strains, locus YGR229C, strain SMI1, active compounds read low 1.01 | S. cerevisiae deletion strains, locus YGR252W, strain gcn5, active compounds read low 0.974 | S. cerevisiae deletion strains, locus YHR030C, strain SLT2, active compounds read low 1.01 | S. cerevisiae deletion strains, locus YHR079C, strain IRE1 (second series), active compounds read low 0.994 | S. cerevisiae deletion strains, locus YHR094C, strain hxt1, active compounds read low 1.01 | S. cerevisiae deletion strains, locus YHR129C, strain ARP1, active compounds read low 1.01 | S. cerevisiae deletion strains, locus YHR200W, strain rpn10, active compounds read low 1 | S. cerevisiae deletion strains, locus YIL066C, strain RNR3, active compounds read low 1.02 | S. cerevisiae deletion strains, locus YIL073C, strain SPO22, active compounds read low 1.03 | S. cerevisiae deletion strains, locus YIL125W, strain kgd1, active compounds read low 0.994 | S. cerevisiae deletion strains, locus YIR030C, strain dcg1, active compounds read low 0.999 | S. cerevisiae deletion strains, locus YJL095W, strain BCK1, active compounds read low 1.02 | S. cerevisiae deletion strains, locus YJL134W, strain LCB3, active compounds read low 1.01 | S. cerevisiae deletion strains, locus YJL168C, strain set2, active compounds read low 0.985 | S. cerevisiae deletion strains, locus YJL187C, strain SWE1 (second series), active compounds read low 1.01 | S. cerevisiae deletion strains, locus YJR043C, strain POL32, active compounds read low 1.02 | [1] 1.01 | S. cerevisiae deletion strains, locus YKL009W, strain mrt4, active compounds read low 0.986 | S. cerevisiae deletion strains, locus YKL068W, active compounds read low 1 | S. cerevisiae deletion strains, locus YKL085W, strain MDH1 (second series), active compounds read low 1 | S. cerevisiae deletion strains, locus YKL085W, strain MDH1, active compounds read low 1 | S. cerevisiae deletion strains, locus YKR001C, strain vps1, active compounds read low 0.99 | S. cerevisiae deletion strains, locus YLR039C, strain RIC1, active compounds read low 1.03 | S. cerevisiae deletion strains, locus YLR058C, strain SHM2, active compounds read low 1.01 | S. cerevisiae deletion strains, locus YLR102C, strain apc9, active compounds read low 0.998 | S. cerevisiae deletion strains, locus YLR262C, strain YPT6, active compounds read low 1 | S. cerevisiae deletion strains, locus YLR268W, strain sec22, active compounds read low 1.01 | S. cerevisiae deletion strains, locus YLR330W, strain CHS5, active compounds read low 1.01 | S. cerevisiae deletion strains, locus YLR342W, strain FKS1 (second series), active compounds read low 1 | S. cerevisiae deletion strains, locus YLR371W, strain rom2, active compounds read low 1.01 | S. cerevisiae deletion strains, locus YLR418C, strain cdc73, active compounds read low 1 | S. cerevisiae deletion strains, locus YML016C, strain PPZ1, active compounds read low 1.01 | S. cerevisiae deletion strains, locus YML032C, strain rad52, active compounds read low 1.01 | S. cerevisiae deletion strains, locus YML124C, strain tub3, active compounds read low 1 | S. cerevisiae deletion strains, locus YMR078C, strain ctf18, active compounds read low 0.984 | S. cerevisiae deletion strains, locus YMR223W, strain ubp8, active compounds read low 1.01 | S. cerevisiae deletion strains, locus YMR263W, strain SAP30, active compounds read low 1.01 | [2] 0.99 | S. cerevisiae deletion strains, locus YNL067W, strain RPL9B, active compounds read low 1.02 | S. cerevisiae deletion strains, locus YNL128W, strain TEP1, active compounds read low 1.02 | S. cerevisiae deletion strains, locus YNL153C, strain GIM3, active compounds read low 1.01 | S. cerevisiae deletion strains, locus YNL233W, strain BNI4, active compounds read low 1 | S. cerevisiae deletion strains, locus YNL250W, strain rad50, active compounds read low 0.999 | S. cerevisiae deletion strains, locus YNL271C, strain bni1, active compounds read low 0.993 | S. cerevisiae deletion strains, locus YNL298W, strain CLA4, active compounds read low 1.01 | S. cerevisiae deletion strains, locus YNL307C, strain MCK1, active compounds read low 1 | S. cerevisiae deletion strains, locus YNR052C, strain pop2, active compounds read low 0.994 | S. cerevisiae deletion strains, locus YOL012C, strain htz1 0.868 | S. cerevisiae deletion strains, locus YOL147C, strain pex11, active compounds read low 0.993 | S. cerevisiae deletion strains, locus YOR061W, strain CKA2, active compounds read low 1.01 | S. cerevisiae deletion strains, locus YOR069W, strain VPS5, active compounds read low 1.01 | S. cerevisiae deletion strains, locus YOR136W, strain idh2, active compounds read low 0.997 | S. cerevisiae deletion strains, locus YOR144C, strain elg1, active compounds read low 0.992 | S. cerevisiae deletion strains, locus YOR184W, strain ser1, active compounds read low 1.03 | S. cerevisiae deletion strains, locus YOR316C, strain cot1, active compounds read low 0.995 | S. cerevisiae deletion strains, locus YPR119W, strain clb2, active compounds read low 0.989 | S. cerevisiae deletion strains, locus YPR141C, strain kar3, active compounds read low 0.999 | S. cerevisiae deletion strains, locus YPR163C, strain tif3, active compounds read low 1.01 | S. cerevisiae deletion strains, locus YPR167C, strain met16, active compounds read low 0.997 | S. cerevisiae deletion strains, strain wtn01, active compounds read low 0.981 | S. cerevisiae strains, strain wild type, active compounds read low 1.01
